From PubChem BioAssay (NCATS)
“And” between values parts separate entries of the source, which are not always exact repeats. Identical values can stand only once. Records with an inconclusive call do not appear. A call without a number means that no potency is given here. The source made the active and inactive calls. Unless noted, calls follow the shape of the dose curve; as a rule, active = well fitted curve in the direction sought with a large enough effect; inconclusive = small, poorly fitted or top-dose-only effect, or another doubt; inactive = no such curve, though single readings can be large; an effect the other way counts as inactive or inconclusive.

Assays:
[1] = Cell Viability - N2a (AID 540); settings: N2a mouse neuroblastoma cell viability; activity change, negative = cytotoxicity: at 92.2 µM (top of the series); also: nearly all actives have a fitted effect of over 45% in size
How it was run: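 Mouse neuroblastoma N2a cells, 1500/well, exposed to compounds 40 h at 37 °C in complete medium. Viability measured as cellular ATP by CellTiter-Glo luminescence; AC50 from Hill fits of concentration-response.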

[2] = Cell Viability - H-4-II-E (AID 543); settings: H-4-II-E rat hepatoma viability; series mostly up to 92.2 µM; also: nearly all actives have a fitted effect of over 35% in size; also: potency is read from the fitted curve at half-maximal effect
How it was run: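 Rat hepatoma H-4-II-E cells, 1500 per well, treated 40 h at 37 °C in complete medium. Cellular ATP read by CellTiter-Glo luminescence; AC50 from Hill fits of concentration-response.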

[3] = Cellular Toxicity (caspase-3) NIH 3T3 (AID 666); settings: NIH 3T3 caspase-3 activation, apoptosis/toxicity; series mostly up to 92.2 µM;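 also: caspase signal read after 16 h compound exposure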
How it was run: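 Mouse NIH 3T3 fibroblasts (1000/well) treated 16 h at 37 C; caspase-3/7 activity measured by Caspase-Glo 3/7 luminescence after 20 min. Normalized to DMSO and 100 uM tamoxifen; AC50 from Hill fits.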

[4] = molecular target: Cytochrome P450 3A4 (Homo sapiens) (UniProt P08684); assay: qHTS Assay for Inhibitors and Substrates of Cytochrome P450 3A4 (AID 884); settings: recombinant CYP3A4, Luciferin-PPXE luminescence; series mostly up to 57.1 µM; also: nearly all actives have a fitted effect of over 50% in size
Chain of Cytochrome P450 3A4 (Homo sapiens) (P08684 whole entry, looked up): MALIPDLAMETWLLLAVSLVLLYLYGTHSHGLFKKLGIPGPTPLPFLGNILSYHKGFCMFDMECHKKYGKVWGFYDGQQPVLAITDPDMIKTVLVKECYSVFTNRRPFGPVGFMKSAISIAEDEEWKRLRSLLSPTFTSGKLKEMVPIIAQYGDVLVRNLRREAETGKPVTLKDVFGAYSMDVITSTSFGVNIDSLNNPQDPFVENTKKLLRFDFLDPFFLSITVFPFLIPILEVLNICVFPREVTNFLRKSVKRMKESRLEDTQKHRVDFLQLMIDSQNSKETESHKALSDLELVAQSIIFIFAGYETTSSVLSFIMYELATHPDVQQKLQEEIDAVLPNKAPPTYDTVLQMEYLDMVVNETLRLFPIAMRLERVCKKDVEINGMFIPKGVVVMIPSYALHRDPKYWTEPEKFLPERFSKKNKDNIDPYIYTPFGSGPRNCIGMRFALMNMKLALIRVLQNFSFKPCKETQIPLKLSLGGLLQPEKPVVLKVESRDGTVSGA
How it was run: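 20 nM human CYP3A4 with 25 uM Luciferin-PPXE (at KM) in 200 mM KPO4, preincubated 10 min with compound; NADPH regeneration started a 60 min RT reaction. Luciferin detected by luminescence, normalized to 57 uM ketoconazole as full inhibition.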

[5] = MultiTox-Fluor Cytotoxicity Assay - LYMP1-002 - Dead Cells (AID 960); settings: LYMP1-002 lymphoblastoid cells, dead-cell protease fluorescence; series mostly up to 46.1 µM; also: nearly all actives have a fitted effect of over 60% in size
How it was run: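 Human lymphoblastoid LYMP1-002 cells, 2500/well, treated 16 h at 37 C; dead-cell protease cleavage of bis-AAF-R110 read by fluorescence (485/520); normalized to DMSO and 15 uM tetraoctylammonium bromide; AC50 from Hill fit.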

[6] = Cell Viability - LYMP2-004 (AID 966); settings: LYMP2-004 lymphoblastoid cell viability, qHTS; series mostly up to 92.2 µM; also: nearly all actives have a fitted effect of over 65% in size
How it was run: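 Lymphoblastoid LYMP2-004 cells, 2500 per well, were preincubated for 5 hr and then treated with compound for 24 h at 37 C in complete medium. Viability was read as cellular ATP by CellTiter-Glo luminescence, and AC50 values were taken from Hill fits to concentration-response data.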

[7] = Cell Viability - LYMP2-021 (AID 974); settings: LYMP2-021 lymphoblastoid cells viability; series mostly up to 92.2 µM;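 also: compound exposure lasts 24 hours at 37 °C; nearly all actives have a fitted effect of over 55% in size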
How it was run: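 Human lymphoblastoid LYMP2-021 cells, 2500/well in complete medium, treated 24 hours at 37 C. Intracellular ATP by CellTiter-Glo luminescence (30 min, RT); AC50 from Hill fits of concentration-response.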

[8] = Cell Viability - LYMP2-012 (AID 982); settings: LYMP2-012 lymphoblastoid cell viability qHTS; series mostly up to 92.2 µM;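 also: cellular ATP by luciferase luminescence where a drop means cytotoxicity; cells exposed to compound for one day before reading; nearly all actives have a fitted effect of over 55% in size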
[9] = Cell Viability - LYMP1-002 - Assay at 40 hr (AID 994); settings: LYMP1-002 lymphoblastoid cell viability; series mostly up to 92.2 µM; also: nearly all actives have a fitted effect of over 60% in size
How it was run: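 LYMP1-002 human lymphoblastoid cells (2500/well, complete medium) were treated with compounds for 40 hr at 37 C. Intracellular ATP was measured by CellTiter-Glo luminescence, and AC50 values came from Hill-equation fits of concentration-response data; tetraoctylammonium bromide was the positive control.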

[10] = molecular target: Vitamin D3 receptor (Homo sapiens) (UniProt P11473); assay: qHTS assay for small molecule antagonists of vitamin D receptor signaling (AID 588541; calls by dose curve;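 also: receptor activated by calcitriol during compound treatment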); settings: HEK293T VDR-UAS-bla, beta-lactamase ratio, antagonist mode; series mostly up to 76.7 µM
Chain of Vitamin D3 receptor (Homo sapiens) (P11473 whole entry, looked up): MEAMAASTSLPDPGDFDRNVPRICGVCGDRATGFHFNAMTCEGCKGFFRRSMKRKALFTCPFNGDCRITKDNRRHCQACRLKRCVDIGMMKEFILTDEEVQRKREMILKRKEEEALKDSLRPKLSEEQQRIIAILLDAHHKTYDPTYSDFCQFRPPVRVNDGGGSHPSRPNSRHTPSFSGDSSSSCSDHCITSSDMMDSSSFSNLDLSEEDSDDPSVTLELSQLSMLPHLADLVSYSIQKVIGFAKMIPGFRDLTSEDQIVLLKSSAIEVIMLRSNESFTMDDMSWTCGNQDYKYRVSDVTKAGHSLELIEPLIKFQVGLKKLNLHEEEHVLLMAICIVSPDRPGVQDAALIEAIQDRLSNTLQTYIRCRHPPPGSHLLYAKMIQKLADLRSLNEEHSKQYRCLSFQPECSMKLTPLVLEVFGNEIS
How it was run: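 VDR-UAS-bla HEK293T cells in 2% charcoal-stripped FBS were stimulated with 1-alpha,25-dihydroxyvitamin D3 (3 nM final) plus compound for 16 h at 37 C. The beta-lactamase CCF4 readout was normalized to 50 nM agonist and DMSO, and Hill fits gave IC50.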

[11] = molecular target: Vitamin D3 receptor (Homo sapiens) (UniProt P11473); assay: qHTS assay for small molecule agonists of vitamin D receptor signaling (AID 588543; calls by dose curve); settings: HEK293T VDR-UAS-bla, beta-lactamase ratio, 16 h; series mostly up to 76.8 µM
How it was run: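 VDR-UAS-bla HEK293T cells, 2000/well, 2% charcoal-stripped FBS; compound titration 16 h at 37 C; CCF4 beta-lactamase ratio read. Normalized to 50 nM 1-alpha,25-dihydroxyvitamin D3 (100%) and DMSO; Hill fit gives EC50, efficacy.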

[12] = molecular target: Thyroid hormone receptor beta (Homo sapiens) (UniProt P10828); assay: qHTS assay for small molecule agonists of thyroid hormone receptor beta signaling (AID 588545; calls by dose curve); settings: TR-UAS-bla GripTite HEK 293, beta-lactamase ratio, agonist mode, 18 h; series mostly up to 76.7 µM
Chain of Thyroid hormone receptor beta (Homo sapiens) (P10828 whole entry, looked up): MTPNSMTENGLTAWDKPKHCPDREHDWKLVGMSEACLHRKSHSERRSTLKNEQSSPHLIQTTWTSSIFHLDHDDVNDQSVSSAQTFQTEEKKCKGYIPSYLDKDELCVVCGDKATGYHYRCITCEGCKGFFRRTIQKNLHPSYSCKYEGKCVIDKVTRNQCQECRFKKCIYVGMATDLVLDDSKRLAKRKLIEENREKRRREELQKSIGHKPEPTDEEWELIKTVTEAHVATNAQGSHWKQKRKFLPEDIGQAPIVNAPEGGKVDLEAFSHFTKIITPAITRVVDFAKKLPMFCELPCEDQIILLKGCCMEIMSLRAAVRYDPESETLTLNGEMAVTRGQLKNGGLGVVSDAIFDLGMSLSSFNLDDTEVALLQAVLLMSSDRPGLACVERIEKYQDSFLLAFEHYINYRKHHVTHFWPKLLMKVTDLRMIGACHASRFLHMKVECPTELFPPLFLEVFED
How it was run: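 Agonist-mode beta-lactamase reporter assay, HEK 293 cells, 2% charcoal/dextran FBS; cells plated 4 hrs, compound 18 hrs at 37 C, CCF4 2 hrs RT. Normalized to 10 nM T3 (100%) and DMSO (0%); Hill fit gives EC50, efficacy.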

[13] = qHTS assay for small molecule antagonists of retinoid X receptor alpha signaling (AID 588546; active = well fitted inhibition curve with a large enough effect in the signal ratio, with a control signal flat, not every such curve was filed as active; the % refers to the signal ratio;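 also: cells stimulated with 9-cis-retinoic acid as agonist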); settings: HEK293T RXRa-UAS-bla, beta-lactamase ratio, antagonist mode; measured here: W530 green channel, cytotoxicity proxy
How it was run: (§1)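 Beta-lactamase reporter inhibition, read as CCF4 fluorescence ratio (ex 405, em 460/530 nm) after 2 h at RT. HEK293T UAS-bla cells, 2500/well, were stimulated with 9-cis-RA at 500 or 100 nM final alongside test compound for 18 h at 37 C.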

[14] = molecular target: Retinoic acid receptor RXR-alpha (Homo sapiens) (UniProt P19793); assay: as above; settings: HEK293T RXRa-UAS-bla, beta-lactamase ratio, antagonist mode
Chain of Retinoic acid receptor RXR-alpha (Homo sapiens) (P19793 whole entry, looked up): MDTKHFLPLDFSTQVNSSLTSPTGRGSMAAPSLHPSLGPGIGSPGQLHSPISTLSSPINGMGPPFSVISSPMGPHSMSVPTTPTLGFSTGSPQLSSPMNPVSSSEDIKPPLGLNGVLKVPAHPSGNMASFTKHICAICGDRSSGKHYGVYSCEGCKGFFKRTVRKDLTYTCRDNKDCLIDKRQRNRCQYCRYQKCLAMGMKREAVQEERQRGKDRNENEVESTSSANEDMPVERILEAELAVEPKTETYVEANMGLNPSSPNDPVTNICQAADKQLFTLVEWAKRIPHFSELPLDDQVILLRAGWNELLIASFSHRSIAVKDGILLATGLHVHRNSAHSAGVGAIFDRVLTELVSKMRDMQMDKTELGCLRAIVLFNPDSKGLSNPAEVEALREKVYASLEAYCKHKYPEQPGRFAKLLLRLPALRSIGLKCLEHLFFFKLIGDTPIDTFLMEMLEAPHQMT
How it was run: as §1

[15] = molecular target: Tumor necrosis factor (Homo sapiens) (UniProt P01375); assay: qHTS assay to identify small molecules that stimulate Tumor Necrosis Factor-alpha (TNF-alpha) secretion (AID 651757; active = well fitted curve in the direction sought with a large enough effect in the signal ratio; the % refers to the signal ratio); settings: Human cells, HTRF 665/615 ratio; series mostly up to 92.2 µM
Chain of Tumor necrosis factor (Homo sapiens) (P01375 whole entry, looked up): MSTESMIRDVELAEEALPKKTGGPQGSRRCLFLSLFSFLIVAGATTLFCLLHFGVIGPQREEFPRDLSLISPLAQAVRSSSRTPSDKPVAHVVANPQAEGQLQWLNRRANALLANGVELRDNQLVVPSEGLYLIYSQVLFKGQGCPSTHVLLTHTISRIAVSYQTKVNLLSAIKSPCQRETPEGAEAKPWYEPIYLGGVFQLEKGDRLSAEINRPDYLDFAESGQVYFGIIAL
How it was run: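 THP-1 cells (3000/well) exposed to compounds 17 hrs at 37 C. Secreted TNF-alpha detected by HTRF with cryptate- and XL665-labeled anti-TNF-alpha antibodies after 3 hr at room temperature.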

[16] = molecular target: Nuclear receptor ROR-gamma (Homo sapiens) (UniProt P51449); assay: qHTS assay for small molecule antagonists of the retinoid-related orphan receptor gamma (ROR-gamma) signaling pathway (AID 651802); settings: ROR-gamma antagonist cell reporter assay; series mostly up to 92.2 µM; also: nearly all actives have a fitted effect of over 60% in size; also: potency is read from the fitted curve at half-maximal effect
Chain of Nuclear receptor ROR-gamma (Homo sapiens) (P51449 whole entry, looked up): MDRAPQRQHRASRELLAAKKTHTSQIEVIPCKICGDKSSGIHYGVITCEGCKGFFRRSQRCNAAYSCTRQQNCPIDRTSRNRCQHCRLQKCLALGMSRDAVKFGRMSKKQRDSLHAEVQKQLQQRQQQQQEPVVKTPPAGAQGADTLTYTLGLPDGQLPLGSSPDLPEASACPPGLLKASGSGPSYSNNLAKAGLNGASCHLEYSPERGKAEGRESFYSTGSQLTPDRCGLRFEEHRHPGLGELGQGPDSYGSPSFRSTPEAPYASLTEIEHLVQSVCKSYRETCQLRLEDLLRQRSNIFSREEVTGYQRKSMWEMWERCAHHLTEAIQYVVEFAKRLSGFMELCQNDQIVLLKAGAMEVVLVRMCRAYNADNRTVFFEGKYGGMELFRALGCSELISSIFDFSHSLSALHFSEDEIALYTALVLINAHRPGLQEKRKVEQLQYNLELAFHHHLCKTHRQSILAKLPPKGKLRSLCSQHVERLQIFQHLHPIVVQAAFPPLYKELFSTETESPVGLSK
How it was run: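 CHO cells with TET-inducible ROR-gamma and RORE-luciferase reporter, dosed then doxycycline-induced. After 16 h at 37C, One-Glo luminescence read; decreased signal indicates antagonism.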

[17] = qHTS assay for small molecule agonists of the antioxidant response element (ARE) signaling pathway measured by Nrf2-dependant transcriptional activity (AID 720636; active = well fitted curve in the direction sought with a large enough effect in the repeat runs; an effect the other way counts as inactive or inconclusive;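 also: HepG2 cells with an ARE-driven luciferase reporter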); settings: ARE-luc HepG2, Nrf2 luciferase reporter, 16 h; series mostly up to 92.4 µM
How it was run: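 ONE-Glo luminescence, read 30 min after reagent addition at room temperature, reflected ARE reporter activity in HepG2 cells that had been incubated with compound for 16 hr at 37 C in 1% dialyzed FBS.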

[18] = qHTS assay for small molecule antagonists of the retinoid-related orphan receptor gamma (ROR-gamma) signaling pathway - cell viability counter screen (AID 720652; active = well fitted curve in the direction sought with a large enough effect in the repeat runs; an effect the other way counts as inactive or inconclusive;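 also: compound exposure lasted 16 hr before ATP read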); settings: RORgamma reporter cell line viability counter screen; series mostly up to 92.2 µM
How it was run: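 CHO cells carrying TET-inducible ROR and RORE-luciferase reporter, plated 5 hr, then dosed with compound plus doxycycline. After 16 hr at 37 C, viability read as intracellular ATP by CellTiter-Glo luminescence.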

[19] = qHTS assay for small molecule activators of the human pregnane X receptor (PXR) signaling pathway (AID 720659; call rule not given here); settings: DPX-2 HepG2 CYP3A4-luciferase, 24 h; series mostly up to 92.3 µM
[20] = Cellular Toxicity (caspase-3) Mesangial (AID 660); settings: mesangial cells, normalized: DMSO 0%, 100 µM tamoxifen 100%; series mostly up to 91.7 µM;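 also: combined caspase 3 and 7 activity read by Caspase-Glo luminescence; cells exposed to compound for 16 h before the caspase read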
How it was run: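 Human renal glomerular mesangial cells, 1000/well, 5 h at 37 C before 16 h compound treatment. Caspase-Glo 3/7 luminescence after 20 min; normalized to DMSO and 100 uM tamoxifen, AC50 from Hill fit.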

| SMILES | Potency [1] | Potency [2] | Potency [3] | Potency [4] | Potency [5] | Potency [6] | Potency [7] | Potency [8] | Potency [9] | outcome [10] | outcome [11] | Potency [12] | max response [13] | max response [14] | outcome [15] | Potency [16] | Potency [17] | Potency [18] | outcome [19] | outcome [20] |
| --- | --- | --- | --- | --- | --- | --- | --- | --- | --- | --- | --- | --- | --- | --- | --- | --- | --- | --- | --- | --- |
| CC(C)(Cl)[N+](=O)[O-] | inactive | inactive | inactive | inactive | inactive | inactive | inactive | inactive | inactive | inactive | inactive | inactive | -8.14% | 5.8% (inactive) | inactive | inactive | inactive | inactive | inactive | – |
| Nc1ccc2ccccc2c1 | inactive | inactive | – | – | – | inactive | inactive | inactive | inactive | inactive | inactive | inactive | -4.26% | -0.227% (inactive) | inactive | inactive | inactive | inactive | inactive | inactive |
| Oc1cccc(Cl)c1Cl | inactive | inactive | inactive | inactive | inactive | inactive | inactive | inactive | inactive | – | – | inactive | -4.72% | -5.77% (inactive) | inactive | inactive | inactive | inactive | inactive | inactive |
| O=C(O)C(Cl)Br (configuration not stated) | inactive | inactive | inactive | inactive | inactive | inactive | – | inactive | inactive | inactive | inactive | – | -6.53% | 0.341% (inactive) | inactive | inactive | inactive | inactive | inactive | – |
| Clc1cccc(Cl)c1Cl | inactive | inactive | inactive | inactive | inactive | inactive | inactive | inactive | inactive | inactive | inactive | inactive | 3.05% and -10.8% | 1.17% (inactive) and -4.41% (inactive) | inactive | inactive | inactive | inactive | inactive | inactive |
| N#C/C(N)=C(/N)C#N | inactive | inactive | – | inactive | inactive | inactive | inactive | inactive | inactive | inactive | inactive | inactive | -2.22% | 2% (inactive) | inactive | inactive | inactive | inactive | inactive | inactive |
| COC(=O)Nc1nc2ccccc2[nH]1 | inactive | 3.98 µM (active) | inactive | – | – | – | inactive | inactive | – | inactive | inactive | inactive | 1.76% | -21.4% (inactive) | inactive | inactive | – | inactive | – | inactive |
| O=[N+]([O-])c1ccc2c3c(cccc13)CC2 | inactive | inactive | inactive | – | inactive | inactive | inactive | inactive | inactive | inactive | inactive | inactive | -3.8% and -0.996% | 28.1% (inactive) and 10.3% (inactive) | inactive | inactive | inactive | inactive | inactive | inactive |
| Oc1cccc(Cl)c1 | inactive | inactive | inactive | inactive | inactive | inactive | inactive | inactive | inactive | inactive | inactive | inactive | -0.103% | 4.02% (inactive) | inactive | inactive | inactive | inactive | inactive | inactive |
| Nc1cc(Cl)cc(C(=O)O)c1Cl | inactive | inactive | inactive | – | inactive | inactive | inactive | inactive | inactive | inactive | inactive | inactive | 0.823% and -3.03% | 5.23% (inactive) and 3.9% (inactive) | inactive | inactive | inactive | inactive | inactive | inactive |
| Nc1ccccc1-c1ccccc1 | inactive | inactive | inactive | inactive | inactive | inactive | inactive | – | inactive | inactive | inactive | inactive | -0.398% | -19.9% (inactive) | inactive | inactive | inactive | inactive | inactive | inactive |
| FC(Cl)(Cl)Cl | inactive | inactive | inactive | inactive | – | inactive | inactive | inactive | inactive | inactive | inactive | inactive | -8.6% | -1.5% (inactive) | inactive | inactive | inactive | inactive | inactive | inactive |
| Nc1ccc([N+](=O)[O-])cc1[N+](=O)[O-] | – | 20 µM (active) | inactive | inactive | inactive | inactive | inactive | inactive | inactive | inactive | inactive | inactive | – | – | inactive | 0.944 µM (active) | inactive | inactive | inactive | inactive |
| O=C(Cc1ccccc1)OCc1ccccc1 | inactive | inactive | inactive | inactive | inactive | inactive | inactive | inactive | inactive | inactive | inactive | inactive | 8.24% | -5.19% (inactive) | inactive | inactive | inactive | inactive | inactive | inactive |
